Consider 42 molecules from PubChem BioAssay AID771 (SRMLSC, 2007).

Screen size: about 3,300 compounds; about 55 (2%) were called active.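 Rule for the calls: active = growth inhibition above 90%, meaning viable cell count by imaging cut by more than 90% versus vehicle controls; inactive = growth inhibition below 90%.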 For the sample, actives were picked, then their nearest neighbours and some compounds at random.

This experiment in a line: HT29 colon tumor cell growth inhibition, primary screen, imaging, high content imaging, 48 h, CellTiter-Glo (AID 771).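 For condensed nuclei: condensed means Hoechst nuclear area under control median minus 1.5 SD.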 Conditions: HCS imaging cell count, at 10 µM, stronger effect = higher value; for condensed nuclei: measured here: percent cells with condensed nuclei.
Where [1] appears, read: measured here: ATP CellTiter-Glo viability inhibition.

On to `CCCCOc1ccc(C)cc1CN(CCO)CCO`, for which the growth inhibition was -4.82% (inactive) and the condensed nuclei turned out to be 1.37%. For the same molecule, the growth inhibition under setting [1] was 1.6%.
Take `CCOC(=O)CSc1nc(N(C)C)nc(N(C)C#N)n1`: the growth inhibition is 27.7% (inactive) and the condensed nuclei came to 1.4%. Besides, under setting [1], the growth inhibition is -19.8%.
For the molecule `COc1ccc2[nH]c3c(N4CCN(Cc5ccc6c(c5)OCO6)CC4)ncnc3c2c1`, the growth inhibition was 40.6% (inactive) and the condensed nuclei was 3.53%. Moreover, the growth inhibition under setting [1] was 20.9%.
`Cc1[nH]c2ccc(F)cc2c(=O)c1SC(F)(F)C(F)C(F)(F)F` (centres undefined): the growth inhibition is 31.7% (inactive) and the condensed nuclei was 3.08%. Also, under setting [1], the growth inhibition is -13.7%.
Take `COc1ccc(/C(O)=C2\C(=O)C(=O)N(c3cc(C)on3)C2c2cccc(OC)c2OC)cc1C` (centres undefined): the growth inhibition is 37.5% (inactive) and the condensed nuclei amounted to 2.33%. Besides, the growth inhibition under setting [1] is -6.66%.
Take `COc1cccc(-c2nc(N3CCN(Cc4ccccc4)CC3)c3ccccc3n2)c1O`: the growth inhibition is -8.14% (inactive) and the condensed nuclei was found to be 2.41%. Further, under setting [1], the growth inhibition is 0.87%.
As to `CN(C)CCCN1c2ccccc2Sc2ccc(Cl)cc21`, the growth inhibition is 92.7% (active) and the condensed nuclei stood at 22.1%.
For the molecule `N#CC1=C(SCC(=O)c2ccc(Br)cc2)NC2=C(C(=O)CCC2)C1c1ccco1` (centres undefined), the growth inhibition is 68.9% (inactive) and the condensed nuclei turned out to be 7.14%. The growth inhibition under setting [1] was 54.1%.
In the same order, the values of `CCn1cc(C(=O)NCCCN(C)C)c(=O)c2cc(F)c(N3CCN(C)CC3)cc21` are 23.8% (inactive), 4.97% and -23.1%.
On to `Cc1c(O)c(CN2CCCC(C)C2)cc2c3c(c(=O)oc12)CCC3` (centres undefined), for which the growth inhibition was -14.5% (inactive) and the condensed nuclei came to 1.69%. For the same molecule, the growth inhibition under setting [1] worked out at -14.7%.
As for `COC(=O)CSc1nc2sc3c(c2c(=O)n1C1CCCCC1)CCN(C)C3`, the growth inhibition is 31.7% (inactive) and the condensed nuclei was 4.17%. Also, the growth inhibition under setting [1] came out at -21.3%.
With `C=CCNc1nc(N2CCOCC2)c(C#N)c2c1CN(C)CC2`, the growth inhibition is -13.1% (inactive) and the condensed nuclei came out at 0.96%. The growth inhibition under setting [1] was -3.95%.
Turning to `Cc1ccc(-c2nn(C)c(=O)c3ccccc23)cc1CNC(=O)CSc1nc2ccccc2o1`, the growth inhibition is -7.38% (inactive) and the condensed nuclei amounted to 1%. Moreover, under setting [1], the growth inhibition is -4.16%.
With `COCCNc1oc(-c2ccc(C)cc2)nc1C#N`, the growth inhibition was 11.6% (inactive) and the condensed nuclei is 2.76%. The growth inhibition under setting [1] was found to be -12.3%.
For `CCN(CC)c1ccc2cc(-c3nnc(-c4ccncc4)o3)c(=O)oc2c1`, the growth inhibition was 100% (active) and the condensed nuclei was found to be 1.36%. In addition, under setting [1], the growth inhibition is -8.56%.
In the same order, the values of `COc1ccccc1-n1c(=O)c2c3c(sc2n2c(SC(C)C)nnc12)CCC3` are -4.74% (inactive), 3.08% and -1.5%.
With `CC(C)(C)c1ccc(C(O)CCCN2CCC(C(O)(c3ccccc3)c3ccccc3)CC2)cc1` (centres undefined), the growth inhibition was 98.2% (active) and the condensed nuclei was found to be 36.3%.
For the molecule `CCOC(=O)c1sc2c(c1C)c(=O)c(C(=O)OCC)cn2CC`, the growth inhibition is -35.2% (inactive) and the condensed nuclei was 0.84%. Also, the growth inhibition under setting [1] was -21.7%.
Consider `CCN1CCN(c2nc3c(C)cccn3c(=O)c2/C=C(\C#N)S(=O)(=O)c2ccccc2)CC1`, for which the growth inhibition is 9.15% (inactive) and the condensed nuclei was 2.58%. The growth inhibition under setting [1] stood at 7.42%.
Turning to `COc1cccc(NC(=O)CSC2=C(C#N)C(c3ccco3)C3=C(CCCC3=O)N2)c1` (centres undefined), the growth inhibition was 61% (inactive) and the condensed nuclei was 1.16%. For the same molecule, the growth inhibition under setting [1] worked out at 34.8%.
For the molecule `CC/C(C)=C1\SC(N2CCN(C(C)=O)CC2)=NC1=O`, the growth inhibition is -12% (inactive) and the condensed nuclei turned out to be 2.39%. Further, under setting [1], the growth inhibition came out at -28.4%.
Regarding `C=CCOC(=O)C1=C(C)NC(SCC(=O)N(CC)CC)=C(C#N)C1c1ccco1` (centres undefined), the growth inhibition was -28.4% (inactive) and the condensed nuclei stood at 2.96%. In addition, the growth inhibition under setting [1] was -41.1%.
As for `C=CCn1c(-c2ccccc2)n[nH]c1=S`, the growth inhibition is -21.6% (inactive) and the condensed nuclei was found to be 2.91%. Besides, the growth inhibition under setting [1] was -24.2%.
As to `c1ccc(CN2CCN(c3ncnc4c3[nH]c3ccccc34)CC2)cc1`, the growth inhibition was 89.4% (inactive) and the condensed nuclei turned out to be 10.8%. Further, the growth inhibition under setting [1] is 57.3%.
For `CCOc1ccc2nc(SCC(=O)Nc3ncccn3)[nH]c2c1`, the growth inhibition was -11.5% (inactive) and the condensed nuclei was 3.9%. Besides, the growth inhibition under setting [1] is 0%.
Regarding `COc1cccc2c(=O)c(SC(F)(F)C(F)C(F)(F)F)c(C)[nH]c12` (centres undefined), the growth inhibition is 91.7% (active) and the condensed nuclei was found to be 11.3%. The growth inhibition under setting [1] came to 63.5%.
Take `CCn1cc(C(=O)NCc2ccccn2)c(=O)c2cc(F)c(N3CCN(C)CC3)cc21`: the growth inhibition is 15.6% (inactive) and the condensed nuclei was determined as 2.93%. Besides, under setting [1], the growth inhibition is -1.75%.
Taken in the same sequence, the figures for `Cc1[nH]c2ccc3c(ncn3CCC#N)c2c1C` were 3.78% (inactive), 1.79% and 2.93%.
On to `CC1CN(C2CCN(C(=O)c3ccccc3)CC2)CC(C)O1` (centres undefined), for which the growth inhibition is 92.5% (active) and the condensed nuclei was determined as 3.65%. The growth inhibition under setting [1] was found to be -44.3%.
Taken in the same sequence, the figures for `Cc1ccc2[nH]c3c(N4CCCCCC4)ncnc3c2c1` were 96.6% (active), 38.1% and 93%.
With `COC(=O)c1cc(Br)c(=O)n(Cc2ccco2)c1`, the growth inhibition was 48.5% (inactive) and the condensed nuclei is 2.45%. For the same molecule, the growth inhibition under setting [1] was -15.8%.
In the case of `CCCn1nnc(NC(=O)c2cc(Br)cc(Br)c2OC)n1`, the growth inhibition is -8.21% (inactive) and the condensed nuclei was 7.92%. Further, under setting [1], the growth inhibition came out at -15.1%.
For `CCOC(=O)C1=C(C)N=C2SC(C)C(=O)N2C1c1ccc(OC(C)=O)c(OC)c1` (centres undefined), the growth inhibition was 42.7% (inactive) and the condensed nuclei came out at 1.51%. Besides, the growth inhibition under setting [1] was found to be 12.7%.
With `Cc1ccc(NC(=O)c2cc(N3CCOCC3)nc3ccccc23)cc1`, the growth inhibition was 52% (inactive) and the condensed nuclei was found to be 7.65%. In addition, the growth inhibition under setting [1] is 31.6%.
On to `COC(=O)c1cc(Br)c(=O)n(CCc2ccc(F)cc2)c1`, for which the growth inhibition is 43.4% (inactive) and the condensed nuclei was 1.12%. Besides, the growth inhibition under setting [1] was 17.2%.
Taken in the same sequence, the figures for `CCN1CCc2c(C#N)c(NCc3ccccc3)nc(N(CC)CC)c2C1` were -3.81% (inactive), 2.33% and -0.65%.
For `CCN1CCc2c(C#N)c(N3CCOCC3)nc(NCc3ccccc3)c2C1`, the growth inhibition is 21.2% (inactive) and the condensed nuclei turned out to be 2.32%. Further, the growth inhibition under setting [1] worked out at 14.1%.
For `CCN(CC)C(=O)CSC1=C(C#N)C(c2ccco2)C(C(=O)OCCOC)=C(C)N1` (centres undefined), the growth inhibition is 25.5% (inactive) and the condensed nuclei was 3.61%. In addition, the growth inhibition under setting [1] was 20.6%.
On to `CCOC(=O)C1=C(C)NC(SCC(=O)Nc2nc(C)cs2)=C(C#N)C1c1cccs1` (centres undefined), for which the growth inhibition is 95.4% (active) and the condensed nuclei was determined as 11.1%. Further, the growth inhibition under setting [1] was determined as 77.6%.
`Cc1cc(C)nc(NC2=NCC(=O)N2c2cccc(Cl)c2)n1`: the growth inhibition was 27.2% (inactive) and the condensed nuclei stood at 3.28%. Further, the growth inhibition under setting [1] was determined as -9.73%.
For `Cc1cccc(-n2ncc3c(NCCN4CCOCC4)ncnc32)c1`, the growth inhibition is 15.5% (inactive) and the condensed nuclei is 3.92%. The growth inhibition under setting [1] is 9.31%.
In the case of `Cn1c(=NCC(O)COc2ccccc2)sc2ccccc21` (centres undefined), the growth inhibition was 25.5% (inactive) and the condensed nuclei amounted to 3.63%. Further, the growth inhibition under setting [1] is -13.5%.
